{"source": "ChEMBL document CHEMBL1157539", "about": "“Thousands of chemical starting points for antimalarial lead identification” (Nature, 2010)"}
{"test_system": "Plasmodium falciparum", "experiment": "GSK_TCMDC: Inhibition of Plasmodium falciparum Dd2 in whole red blood cells, using parasite LDH activity as an index of growth. Test compounds present at 2uM", "format": "functional", "units": {"Inhibition": "%"}}
{"smiles": "COc1ccc(CNCCCCCCNCc2ccc(OC)c3ccccc23)c2ccccc12.Cl", "Inhibition": 49}
{"smiles": "CCOCCCn1c(=N)c(C(=O)NC(C)c2ccccc2)cc2c(=O)n3cccc(C)c3nc21", "note": "(stereo not given)", "Inhibition": 31}
{"smiles": "c1csc(-c2nc(N3CCCC3)ncc2-c2ccsc2)n1", "Inhibition": 75}
{"smiles": "O=C(O)C(F)(F)F.c1ccc(-n2ncc(CNCc3ccc(-c4ccc(-c5nc6ccccc6[nH]5)s4)cc3)n2)cc1", "Inhibition": 46}
{"smiles": "COc1cc(OC)cc(C(=O)N2CCOC(CCN3CCC(c4ccccc4)CC3)(c3ccc(Cl)c(Cl)c3)C2)c1", "note": "(stereo not given)", "Inhibition": 61}
{"smiles": "Cl.N=C(N)NN=Cc1c2ccccc2c(Cl)c2ccc(Cl)cc12", "Inhibition": 89}
{"smiles": "Cc1cc(CNC(=O)c2ccc(-c3ccc(-c4nc5cc(C(F)(F)F)ccc5[nH]4)s3)cc2)on1", "Inhibition": 56}
{"smiles": "CCOC(=O)CC[C@@H](NC(=O)c1ccc(NCc2ccc3ccc4nc(C)[nH]c(=O)c4c3c2)cc1F)C(=O)N[C@@H](Cc1c[nH]c2ccccc12)C(=O)OCC", "Inhibition": 77}
{"smiles": "Cc1cc(O)c(-c2ccc(Oc3ccc(F)cc3)cc2)c(C)n1", "Inhibition": 59}
{"smiles": "COc1ccc(-c2nc(NC(=O)COc3ccc(C(C)=O)cc3)sc2C)cc1", "Inhibition": 58}
